This is a sample that favours compounds with a hit; in the whole collection about 7.8% have one here.
Vaccinia Venus – inhibitors of vaccinia virus (Venus reporter); Vaccinia virus Venus reporter expression, fluorescence; Potency, µM (highest dose often 36.5 µM), inactives show at the top dose activity change, negative = inhibition, actives largely listed as inhibitors; hit rate 0.46% among 330,000; calls by dose curve; tested in A549 cells; further: potency means the concentration at half of the fitted maximal effect; nearly all actives have a fitted effect of over 30% in size
HCV inhibitor – inhibitors of hepatitis C virus infection; Huh7.5.1 HCVcc-Cre infection, luciferase reporter, 44 h; AID 651820; Potency, µM (top dose mostly 41.8 µM), inactives show at the highest dose activity change, negative = inhibition, usual class: inhibitors; hit rate 3.4% among 340,000; active means well fitted inhibition curve with a large enough effect; inconclusive means small, poorly fitted or top-dose-only effect, or another doubt; inactive means no such curve, though single readings can be large or run the other way; further: potency means the concentration at half of the fitted maximal effect
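Cells (1,000/well) were plated 4 h before compound, then infected with HCVcc-Cre virus (~0.5 moi). After 44 h further culture, infection was read as luciferase luminescence following a 15 min substrate incubation at room temperature.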
HCMV antiviral – human cytomegalovirus inhibition. HFF cells, HCMV-luciferase reporter, 72 h; active compounds read low. activity change, negative = inhibition, % at 57.5 µM. hit rate 4.5% among 410,000; in the data active means activity change below about -60%; inconclusive means no clear call, values can overlap the other calls; inactive means above about -39%
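Compounds were evaluated in HFFs infected with an HCMV luciferase reporter virus (MOI 1 PFU/cell). Luciferase in lysates collected 72 h post infection served as the replication measure.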
VACV mCherry inh – vaccinia inhibition (mCherry reporter); Vaccinia virus mCherry reporter infection, fluorescence; Potency, µM (highest dose often 36.5 µM), for inactives: at the top dose activity change, negative = inhibition, actives largely listed as inhibitors; hit rate 0.63% among 310,000; calls by dose curve; tested in A549 cells; further: potency means the concentration at half of the fitted maximal effect; nearly all actives have a fitted effect of over 35% in size
Lassa entry inh – inhibitors of Lassa virus binding or cell entry | hit rate 1.2% among 300,000 | AID 540256 | Lassa virus pseudotype entry inhibition, cell reporter | Potency, µM (doses to about 37.9 µM), without a hit: top-dose activity change, negative = inhibition, actives largely listed as inhibitors; calls by dose curve; tested in HEK293 cells; further: potency means the concentration at half of the fitted maximal effect; nearly all actives have a fitted effect of over 50% in size
MARV entry inh – inhibitors of Marburg virus binding or cell entry. Marburg virus pseudotyped entry inhibition, cell reporter. Potency, µM (titrated, usually from 37.8 µM), without a hit: at the highest dose activity change, negative = inhibition, usual class: inhibitors. hit rate 1.8% among 300,000. AID 540276; calls by dose curve; tested in HEK293 cells; further: potency means the concentration at half of the fitted maximal effect
An asterisk follows results filed as active; i = inactive; ? = inconclusive; . = not tested or not shown; + = active, no number; [ ] = dose if it differs, or a comment. On the % scale 0 is the no-effect control and ±100 the full control effect.

SMILES	Vaccinia Venus	HCV inhibitor	HCMV antiviral	VACV mCherry inh	Lassa entry inh	MARV entry inh
COC(=O)c1ccc2c(=O)n(Cc3ccc(C(=O)NC(C)C)cc3)c(=S)[nH]c2c1	-13.9%	7.94µM*	-25.3	-10.9%	?	?
CC(C)[C@@H](OCc1ccccc1)[C@H](C)/C=N\OC[C@@H](O)[C@@H]1O[C@@H]2OC(C)(C)O[C@@H]2[C@H]1O	.	.	.	.	.	-4.6%[14.2 µM]
O=C(NCc1cccnc1)C1CCN(Cc2cc3ccccc3n2Cc2cccc(Cl)c2)CC1	-18.2%	.	-1.8	-21.5%	-20.6%[46.1 µM]	.
Clc1ccc2[nH]cc(-c3nnnn3-c3ccc4ccccc4c3)c2c1	-28.5%	?	-61.7*	-6.9%	-18.4%	?
CC(=O)Nc1ccccc1NC(=O)c1ccc(C)cc1C	0.5%	0.9%	-62.6*	-7.3%	-3.6%	?
CCN(c1ccccc1)C1SC(=O)N(c2ccccc2)C1=O (stereo not drawn)	-18.3%	.	.	i	.	.
CCNC(=O)CSc1nc2ccccc2c(=O)n1-c1cccc(OC)c1	-14.5%	-23.4%	56.6	-10.7%	9.1%	26.1%[46.1 µM]
N#Cc1cc(NC(=O)c2ccc(Cl)cc2)ccc1Sc1ccccc1	?	.	-82.9*	?	.	.
O=C(Cn1c(-c2ccccc2)c[n+]2ccsc12)c1ccc([N+](=O)[O-])cc1	.	10µM*	-99.5*	.	-17.1%	?
CCOC(=O)CCN1C(=O)[C@@H]2[C@H]3[C@H](O)[C@H](O)CC(=NO[C@@H]4O[C@H](COC(C)=O)[C@@H](OC(C)=O)[C@H](OC(C)=O)[C@@H]4OC(C)=O)[C@H]3CC[C@H]2C1=O	.	.	.	.	.	-5.6%[14.2 µM]
COc1ccc(N2CC(O)(c3ccc(C)cc3)[N+]3=C2CCCC3)cc1 (stereo not drawn)	8.0%	-14.1%	21.9	i	1.9%	6.9%[46.1 µM]
O=C(Nc1ccc(F)cc1)c1cccc(N2CCCS2(=O)=O)c1	-1.4%[7.34 µM]	.	1.6	-9.4%[7.34 µM]	?	.
Cc1ccc(C)c(N2CCN(C3CCCC(C)C3)CC2)c1 (stereo not drawn)	-13.1%	-21.9%	-35.5	-29.1%	?	5.01µM*
CCc1nc2c(OCC=C(C)C)cccn2c1N(C)C(=O)c1ccc(OC)cc1	-18.9%	.	1.2	-29.8%	.	.
CCOC(=O)[C@H]1[C@H]2COc3ccc(Cl)cc3[C@@H]2N2C(=O)c3ccccc3NC(=O)[C@@]12C	-18.5%	-12.2%	-69.6*	-25.6%	.	.
Cc1cc(Cl)c2oc(C(=O)NC3CCC(O)CC3)c(C)c2c1 (stereo not drawn)	.	14.1µM*	-9.8	.	.	.
COC(=O)c1scc(C)c1NC(=O)C(Cl)c1ccccc1 (stereo not drawn)	-9.6%	-0.3%	-28.1	i	.	.
CN(C)C(=O)c1ccc(-c2nc(NCc3cccnc3)c3ccccc3n2)cc1	-18.9%	.	.	-19.3%	.	.
O=C1CCC[C@@H]2CC(Nc3ccccc3)C[C@@H]3CCN1[C@H]23 (stereo partly drawn)	-7.2%	.	.	-12.4%	.	.
Cc1cc(OCC(=O)Nc2sc3c(c2C#N)CC(C)(C)NC3(C)C)c(C(C)C)cc1Cl	.	3.16µM*	-21.1	.	.	.
Cn1cnc(S(=O)(=O)N2CCC(C(=O)Nc3ccc(C#N)cc3)CC2)c1	-1.8%	.	11.8	-7.4%	9.8%[46.1 µM]	.
Cc1cccnc1NC(=S)Nc1ncccc1C	-9.9%	-1.1%	9.9	i	?	?
O=C(Nc1cccc2[nH]ncc12)c1ccc(F)cc1	.	8.1%	-75.7*	.	4.4%	?
CN(C)C1CCC(CC2CCc3ccccc32)CC1 (stereo not drawn)	-12.3%	.	.	-14.8%	.	.
N[C@H]1C(O)O[C@H](CO)[C@@H](O)[C@@H]1O (stereo partly drawn)	-11.7%	-2.3%	-11.3	i	.	.
SMILES	Vaccinia Venus	HCV inhibitor	HCMV antiviral	VACV mCherry inh	Lassa entry inh	MARV entry inh
O=C(NNc1nc2ccc(F)cc2s1)c1cccc(F)c1	-24.8%	?	-81.4*	?	?	11.2µM*
CN(C)Cc1ccccc1-c1ccc2ncnc(NCc3cccs3)c2c1	0.0%	.	.	i	.	.
Cc1ccc(C(=O)c2cn(Cc3ccccc3C)c3nc(C)ccc3c2=O)cc1	-12.5%	.	?	-17.3%	?	?
CCOC(=O)c1c(C=O)c(C)n(Cc2ccc(Cl)cc2)c1C	.	8.91µM*	-23.9	.	-5.4%	-3.4%
O=C(COC(=O)c1ccc(O)cc1O)N=c1sccn1Cc1ccccc1Cl	-22.6%	7.94µM*	-28.1	?	?	?
CCOC(=O)c1c(C)[nH]c2cc(Br)c(OC)cc12	-17.6%	5.62µM*	27.3	.	1.8%	-24.6%
CCCn1c(C(=O)OC)cc2c1ccn2-c1ccc(F)cc1	.	31.6µM*	-10.9	.	-5.0%	0.4%
O=C(O)CSCC(=O)Nc1ccc(C2CCCCC2)cc1	-10.2%	14.8%	-92.0*	-7.4%	?	?
Cc1ccc(S(=O)(=O)N2CCN(c3nc(-c4cccs4)nc4nc[nH]c34)CC2)cc1	-10.3%	.	.	i	.	.
CCN1CCN(c2sc(S(=O)(=O)CC)nc2S(=O)(=O)c2ccc(C)cc2)CC1	-21.0%	.	-71.9*	?	.	.
CCOc1ccc(NC(=O)CN(C)C(=O)CC2CCCCC2)cc1OCC	.	?	-68.0*	.	.	.
COc1ccc(/C=C\C(=O)c2c(O)ccc3c(C)cc(=O)oc23)cc1	-14.0%	-11.5%	?	-8.7%	-26.2%	-3.1%
CCOc1ccc(NC(=O)c2c(NC(=O)c3ccco3)sc3c2CCC(C(C)(C)C)C3)cc1 (stereo not drawn)	-7.6%	.	-7.7	i	1.5%[46.1 µM]	25.1%[46.1 µM]
CC(C)NC(=O)c1ccc(NC(=O)N2CCCCc3ccccc32)cc1	-8.4%	.	-28.8	-7.4%	5.3%[46.1 µM]	.
O=C(CCCCCn1c(=O)[nH]c2ccccc2c1=O)N1CCN(Cc2ccc3c(c2)OCO3)CC1	.	?	-18.7	.	16.4µM*	?
CCN1CCS/C1=C\C=C\C1=[N+](CC)CCS1	.	6.31µM*	-104.1*	.	.	2.51µM*
Cc1ccc2nc(-c3ccc(NC(=O)COc4ccccc4)cc3)sc2c1	-1.7%	.	39.6	-4.3%	10.0%[46.1 µM]	.
CCN(CC(=O)Nc1ccc(NC(C)=O)cc1)C(=O)Cc1ccc(Cl)c(Cl)c1	-1.1%	?	-64.3*	-6.0%	.	0.7%[46.1 µM]
CN(C(=O)C1CCN(S(=O)(=O)c2cccs2)CC1)C1CCCCC1	-10.8%	20.9%	-26.9	-14.0%	-11.8%	10.2%
Cn1cnc(S(=O)(=O)N2CCC(C(=O)Nc3ccc(OC(F)(F)F)cc3)CC2)c1	-20.1%	.	-60.2*	i	18.0%[46.1 µM]	.
COc1ccc(O)c(CN2CCC3(CC2)c2ccccc2[C@@H](NC(=O)c2cccc(F)c2)[C@@H]3OC)c1	-7.0%	.	.	-17.8%	.	.
Cc1cc(C)n(-c2nc(SCCN(C)C)c3c4c(sc3n2)COC(C)(C)C4)n1	.	7.94µM*	11.3	.	?	?
CCN1CCS/C1=C/C=C/C1=[N+](CC)CCS1	?	.	.	-21.2%	?	2.51µM*

Bioassay records (PubChem BioAssay)
